Experiment [1] in a line: ATG_NFI_CIS: Attagene CIS-FACTORIAL HepG2 Assay for human Nuclear Factor I (NFI) (AID 2282989). Particulars: HepG2 cis-regulatory reporter, NFI response element transcription; actives raise or lower the signal. A digest of the protocol: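 Transfected HepG2 liver cells, exposed 24 h, supplied total RNA for oligo(dT) reverse transcription and reporter-specific PCR. Labelled, HpaI-cut fragments were sized by capillary electrophoresis; DMSO set the baseline for bidirectional fitting.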

Experiment [2] can be described thus: ATG_NF_kB_CIS: Attagene CIS-FACTORIAL HepG2 Assay for human Nuclear Factor Kappa B (NF-kB) (AID 2282991). Particulars: HepG2 Attagene cis-factorial NF-kB reporter mRNA; actives raise or lower the signal. A digest of the protocol: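 Transient MRTU transfection of human HepG2 liver cells → 24 h chemical exposure → total RNA, oligo(dT) RT → PCR, 6-FAM primer extension, HpaI digest 2 h 37 C → CE fragment analysis. Bidirectional fitting, DMSO negative control.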

A short description of experiment [3]: ATG_NRF2_ARE_CIS: Attagene CIS-FACTORIAL HepG2 Assay for human Nuclear Factor Erythroid 2 Related Factor 2 (NFR2) response to Antioxidant Response Elements (ARE) (AID 2282992).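 On AC50: reporter mRNA level measured by RT-PCR and capillary electrophoresis fluorescence.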 Particulars: HepG2 Attagene ARE/NRF2 reporter, transcription factor activity; actives raise or lower the signal. The method in brief: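 Cis-factorial assay: transfected HepG2 reporter library, 24 h dosing, mRNA readout via RT-PCR/CE; DMSO-referenced bidirectional analysis.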

A short description of experiment [4]: ATG_Oct_MLP_CIS: Attagene CIS-FACTORIAL HepG2 Assay for human Octamer-Binding Transcription Factor (Oct) (AID 2282993). To be noted: HepG2 Attagene cis-factorial Oct reporter, mRNA; actives raise or lower the signal. The method in brief: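 Using HepG2 cells bearing transfected cis-reporter constructs, mRNA induction was read after 24 h by fluorescent RT-PCR and capillary electrophoresis, with DMSO defining baseline for gain- or loss-of-signal fits.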

The target in experiment [5] is Cellular tumor antigen p53 (Homo sapiens) (UniProt P04637). The experiment in a line: ATG_p53_CIS: Attagene CIS-FACTORIAL HepG2 Assay for human p53 Transcription Factor (AID 2282994). Particulars: HepG2 p53 cis-element reporter, Attagene mRNA; actives raise or lower the signal. The method in brief: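 Using HepG2 hepatoma cells carrying cis-acting multiplexed reporters, mRNA induction is detected after a 24 h exposure. Gain- and loss-of-signal responses are fitted relative to DMSO-treated cells.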
Cellular tumor antigen p53 (Homo sapiens), sequence (P04637 whole entry, looked up): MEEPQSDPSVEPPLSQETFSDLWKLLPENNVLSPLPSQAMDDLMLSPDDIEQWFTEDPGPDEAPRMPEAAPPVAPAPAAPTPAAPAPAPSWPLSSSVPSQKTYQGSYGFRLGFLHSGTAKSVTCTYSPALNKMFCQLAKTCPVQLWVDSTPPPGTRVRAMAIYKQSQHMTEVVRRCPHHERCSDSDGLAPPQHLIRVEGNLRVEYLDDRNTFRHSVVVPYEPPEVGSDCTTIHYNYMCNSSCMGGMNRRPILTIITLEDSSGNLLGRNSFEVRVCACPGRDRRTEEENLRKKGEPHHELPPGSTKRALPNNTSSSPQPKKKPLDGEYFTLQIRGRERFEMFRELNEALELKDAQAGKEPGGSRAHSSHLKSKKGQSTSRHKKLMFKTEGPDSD

For experiment [6], the target named is human Peroxisome Proliferator-activated Receptor alpha (PPARa), PPARA (gene 5465) (UniProt Q07869). Briefly: ATG_PPARa_TRANS: Attagene TRANS-FACTORIAL HepG2 Assay for human Peroxisome Proliferator-activated Receptor alpha (PPARa) (AID 2283001; active means hit-call score of the fitted dose curve at least 0.9, where 1 is the maximum;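 on AC50: potency for gain of reporter signal over DMSO so agonist or activator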). A digest of the protocol:
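Gain-of-signal endpoint: reporter mRNA induction relative to DMSO, detected by fluorescent RT-PCR and capillary electrophoresis. HepG2 cells transiently carried GAL4-UAS-driven reporter units plus NR-Gal4 fusion; exposure lasted 24 h.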

Experiment [7] deals with human Peroxisome Proliferator-activated Receptor delta (PPARd), PPARD (gene 5467) (UniProt Q03181). The experiment in a line: ATG_PPARd_TRANS: Attagene TRANS-FACTORIAL HepG2 Assay for human Peroxisome Proliferator-activated Receptor delta (PPARd) (AID 2283002; active means hit-call score of the fitted dose curve at least 0.9, where 1 is the maximum). A digest of the protocol: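 Measured quantity: GAL4-UAS reporter transcript induction in HepG2 after 24 h chemical dosing, with NR-Gal4 chimeras supplied by transient transfection. Detection by RT-PCR and capillary electrophoresis; upward fit against DMSO.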
human Peroxisome Proliferator-activated Receptor delta (PPARd), PPARD (gene 5467), sequence (Q03181 whole entry, looked up, the tested form may be a part): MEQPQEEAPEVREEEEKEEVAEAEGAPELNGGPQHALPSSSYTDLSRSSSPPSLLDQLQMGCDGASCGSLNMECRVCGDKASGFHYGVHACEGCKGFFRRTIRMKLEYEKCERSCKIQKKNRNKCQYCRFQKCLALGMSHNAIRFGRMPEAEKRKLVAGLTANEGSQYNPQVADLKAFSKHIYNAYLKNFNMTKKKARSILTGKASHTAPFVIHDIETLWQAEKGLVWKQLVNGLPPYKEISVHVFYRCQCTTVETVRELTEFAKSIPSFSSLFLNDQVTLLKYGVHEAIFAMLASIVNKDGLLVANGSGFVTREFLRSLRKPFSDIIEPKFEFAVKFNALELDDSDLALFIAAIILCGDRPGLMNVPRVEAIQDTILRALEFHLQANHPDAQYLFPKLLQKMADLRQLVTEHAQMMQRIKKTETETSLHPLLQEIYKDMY

The nature of experiment [8]: BSK_3C_uPAR: BioMAP Diversity Plus: 3C Assay for Urokinase-type plasminogen activator receptor (uPAR) Biomarker Activity (AID 2282998). Particulars: BioMAP 3C HUVEC, uPAR biomarker ELISA; actives raise or lower the signal. A digest of the protocol: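 In this endothelial cell-based assay, human umbilical vein primary cells were treated with chemicals and harvested at 24 h. uPAR was quantified using ELISA, with gains or losses fitted relative to DMSO controls.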
(In an ELISA, binding on a coated surface is turned into a signal by an enzyme label.)

Experiment [9] is described as follows: BSK_3C_VCAM1: BioMAP Diversity Plus: 3C Assay for Vascular cell adhesion molecule 1 (VCAM1) Biomarker Activity (AID 2282999). Particulars: BioMAP 3C HUVEC, VCAM1 ELISA, cytokine-stimulated; actives raise or lower the signal. The method in brief: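 Human umbilical vein endothelial cells were dosed with compound for 24 h, after which cell-surface VCAM-1 was quantified by ELISA. Bidirectional curve fitting used DMSO as negative control and activity baseline.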

The nature of experiment [10]: BSK_4H_Eotaxin3: BioMAP Diversity Plus: 4H Assay for Eotaxin 3 Biomarker Activity (AID 2283000).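 Further: CCL26 protein level quantified by ELISA in parallel with SRB cytotoxicity check.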 To be noted: primary human endothelial cells (HUVEC); actives raise or lower the signal. A digest of the protocol:
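Eotaxin-3 (CCL26) levels were measured by ELISA in HUVEC primary cultures 24 h post-dosing. Gain or loss of signal was fitted in both directions, with DMSO serving as baseline and negative control.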

Read-out in experiment [11]: Intercellular Adhesion Molecule 1 (ICAM1), ICAM1 (gene 3383)
The experiment in a line: BSK_3C_ICAM1: BioMAP Diversity Plus: 3C Assay for Intercellular Adhesion Molecule 1 (ICAM1) Biomarker Activity (AID 2283003). Particulars: primary human endothelial cells (HUVEC); actives raise or lower the signal. The method in brief:
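HUVEC primary cells stimulated under 3C conditions; ICAM1 measured by ELISA 24 h after compound dosing. Curves fitted bidirectionally against the DMSO baseline. Overt cytotoxicity checked by SRB staining of parallel cultures.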

The target in experiment [12] is Nuclear receptor subfamily 1 group I member 2 (Homo sapiens) (UniProt O75469). Briefly: ATG_PXR_TRANS: Attagene TRANS-FACTORIAL HepG2 Assay for human Pregnane X Receptor (PXR) (AID 2283008; active means hit-call score of the fitted dose curve at least 0.9, where 1 is the maximum). A digest of the protocol: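 Fluorescence intensity of FAM-labelled, HpaI-digested reporter amplicons, separated by capillary electrophoresis, quantifies induction. HepG2 cells with PXR-Gal4 trans-reporter system were exposed 24 h; DMSO defines baseline.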
Nuclear receptor subfamily 1 group I member 2 (Homo sapiens), sequence (O75469 whole entry, looked up, the tested form may be a part): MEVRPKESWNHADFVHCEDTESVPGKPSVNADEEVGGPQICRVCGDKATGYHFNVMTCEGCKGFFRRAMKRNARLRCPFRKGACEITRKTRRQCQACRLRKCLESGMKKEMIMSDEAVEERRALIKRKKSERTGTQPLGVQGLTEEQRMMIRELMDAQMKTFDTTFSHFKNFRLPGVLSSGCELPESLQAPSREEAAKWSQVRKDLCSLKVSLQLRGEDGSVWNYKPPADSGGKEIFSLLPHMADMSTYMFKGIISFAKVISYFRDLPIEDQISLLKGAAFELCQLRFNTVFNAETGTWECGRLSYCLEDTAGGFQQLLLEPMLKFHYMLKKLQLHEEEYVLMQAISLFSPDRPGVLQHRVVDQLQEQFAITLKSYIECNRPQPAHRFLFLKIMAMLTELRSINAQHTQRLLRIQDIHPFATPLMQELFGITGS

Experiment [13] concerns the target human RAR-related Orphan Receptor gamma (RORg), RORC (gene 6097) (UniProt P51449). Briefly: ATG_RORg_TRANS: Attagene TRANS-FACTORIAL HepG2 Assay for human RAR-related Orphan Receptor gamma (RORg) (AID 2283011; active means hit-call score of the fitted dose curve at least 0.9, where 1 is the maximum). A digest of the protocol:
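HepG2 cells transiently transfected with GAL4-UAS reporter units and chimeric RORg-Gal4 construct; after 24 h chemical exposure, reporter mRNA measured by RT-PCR with fluorescent capillary electrophoresis, gain of signal fitted against DMSO.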

Experiment [14] deals with Peroxisome proliferator-activated receptor gamma (Homo sapiens) (UniProt P37231). The experiment in a line: ATG_PPARg_TRANS: Attagene TRANS-FACTORIAL HepG2 Assay for human Peroxisome Proliferator-activated Receptor-gamma (PPARg) (AID 2283007; active means hit-call score of the fitted dose curve at least 0.9, where 1 is the maximum). The method in brief: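 Transient transfection of HepG2 with GAL4-UAS-driven reporter units; chemical dosing 24 h; total RNA → oligo(dT) RT → PCR with reporter primers → 6-FAM primer extension → HpaI digest 2 h 37 C → capillary electrophoresis. Positive direction vs DMSO.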
Peroxisome proliferator-activated receptor gamma (Homo sapiens), sequence (P37231 whole entry, looked up, the tested form may be a part): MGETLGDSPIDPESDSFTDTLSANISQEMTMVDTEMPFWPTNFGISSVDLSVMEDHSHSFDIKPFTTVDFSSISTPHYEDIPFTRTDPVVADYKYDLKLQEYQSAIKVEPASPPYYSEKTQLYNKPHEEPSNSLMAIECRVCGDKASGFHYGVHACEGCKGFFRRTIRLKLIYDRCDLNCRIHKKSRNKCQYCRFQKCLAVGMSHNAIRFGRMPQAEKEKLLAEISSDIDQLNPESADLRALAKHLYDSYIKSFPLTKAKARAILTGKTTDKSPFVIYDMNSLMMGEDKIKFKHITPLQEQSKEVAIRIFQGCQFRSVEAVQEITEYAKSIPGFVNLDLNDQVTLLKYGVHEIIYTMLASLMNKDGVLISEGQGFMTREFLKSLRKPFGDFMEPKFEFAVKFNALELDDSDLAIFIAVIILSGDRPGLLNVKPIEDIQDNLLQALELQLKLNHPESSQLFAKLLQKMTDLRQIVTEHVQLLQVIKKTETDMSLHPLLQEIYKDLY

Experiment [15] deals with Retinoic acid receptor alpha (Homo sapiens) (UniProt P10276). The experiment in a line: ATG_RARa_TRANS: Attagene TRANS-FACTORIAL HepG2 Assay for human Retinoic Acid Receptor alpha (RARa) (AID 2283005; active means hit-call score of the fitted dose curve at least 0.9, where 1 is the maximum). The method in brief:
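HepG2 cells transiently transfected with multiple reporter units expressing chimeric RARα-GAL4 fusion, with GAL4-UAS-driven reporters. After 24 h compound exposure, reporter mRNA induction quantified by RT-PCR and capillary electrophoresis with fluorescent labeling; gain-of-signal fitted relative to DMSO control.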

The target of experiment [16] is human Retinoic Acid Receptor gamma (RARg), RARG (gene 5916) (UniProt P13631). The experiment in a line: ATG_RARg_TRANS: Attagene TRANS-FACTORIAL HepG2 Assay for human Retinoic Acid Receptor gamma (RARg) (AID 2283009; active means hit-call score of the fitted dose curve at least 0.9, where 1 is the maximum). A digest of the protocol: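 HepG2 transiently transfected with GAL4-UAS reporter units and chimeric NR-Gal4 constructs; 24 h compound exposure. Reporter mRNA quantified by RT-PCR, FAM labeling, HpaI digestion and capillary electrophoresis; gain-of-signal versus DMSO.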
human Retinoic Acid Receptor gamma (RARg), RARG (gene 5916), sequence (P13631 whole entry, looked up, the tested form may be a part): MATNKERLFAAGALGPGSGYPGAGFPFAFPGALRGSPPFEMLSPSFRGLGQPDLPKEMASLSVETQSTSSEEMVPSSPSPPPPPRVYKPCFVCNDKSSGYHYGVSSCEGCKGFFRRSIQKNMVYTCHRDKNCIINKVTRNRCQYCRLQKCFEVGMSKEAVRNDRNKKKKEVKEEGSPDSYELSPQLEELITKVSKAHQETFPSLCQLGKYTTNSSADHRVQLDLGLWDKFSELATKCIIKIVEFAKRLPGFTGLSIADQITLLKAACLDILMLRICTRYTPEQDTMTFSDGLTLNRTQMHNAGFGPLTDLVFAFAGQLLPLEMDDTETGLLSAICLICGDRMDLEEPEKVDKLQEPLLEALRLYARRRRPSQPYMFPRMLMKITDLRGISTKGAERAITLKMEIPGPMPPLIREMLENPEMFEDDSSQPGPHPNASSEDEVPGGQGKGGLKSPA

The target in experiment [17] is human RAR-related Orphan Receptor beta (RORb), RORB (gene 6096) (UniProt Q92753). The experiment in a line: ATG_RORb_TRANS: Attagene TRANS-FACTORIAL HepG2 Assay for human RAR-related Orphan Receptor beta (RORb) (AID 2283010; active means hit-call score of the fitted dose curve at least 0.9, where 1 is the maximum). A digest of the protocol: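 HepG2 cells transiently transfected with GAL4-UAS reporter units expressing chimeric NR-Gal4 protein; reporter mRNA measured 24 h after dosing by RT-PCR, 6-FAM labelling and capillary electrophoresis. Gain-of-signal fitted relative to DMSO baseline.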
human RAR-related Orphan Receptor beta (RORb), RORB (gene 6096), sequence (Q92753 whole entry, looked up, the tested form may be a part): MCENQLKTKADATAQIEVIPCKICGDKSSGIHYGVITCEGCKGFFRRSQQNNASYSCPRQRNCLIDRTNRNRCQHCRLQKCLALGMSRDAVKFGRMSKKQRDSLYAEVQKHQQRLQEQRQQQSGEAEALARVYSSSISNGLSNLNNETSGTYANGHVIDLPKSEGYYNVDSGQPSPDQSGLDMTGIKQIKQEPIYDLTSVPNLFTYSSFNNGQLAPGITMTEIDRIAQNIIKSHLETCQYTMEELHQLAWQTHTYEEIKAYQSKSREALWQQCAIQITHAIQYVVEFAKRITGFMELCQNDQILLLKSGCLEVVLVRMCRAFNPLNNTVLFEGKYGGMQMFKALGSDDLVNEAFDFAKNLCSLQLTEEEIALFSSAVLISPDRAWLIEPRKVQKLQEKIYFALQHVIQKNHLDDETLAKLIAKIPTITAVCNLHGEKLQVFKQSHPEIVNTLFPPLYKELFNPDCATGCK

Experiment [18] deals with Myc proto-oncogene protein (Homo sapiens) (UniProt P01106). Briefly: ATG_Myc_CIS: Attagene CIS-FACTORIAL HepG2 Assay for human Myelocytomatosis (Myc) Proto-Oncogene Transcription Factor (AID 2282990). To be noted: HepG2, Attagene cis-reporter transcription factor activity; actives raise or lower the signal. A digest of the protocol:
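DMSO-normalised, bidirectionally fitted reporter mRNA signal. HepG2 cells transfected with cis reporter constructs, treated 24 h; transcripts detected by RT-PCR, 6-FAM primer extension and CE.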

Experiment [19] in a line: BSK_3C_Proliferation: Cell Proliferation Assessment in the BioMAP Diversity Plus: 3C Assay (AID 2283006). To be noted: primary human endothelial cells (HUVEC). The method in brief:
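Subconfluent HUVEC (3C system) cultured with chemical; relative cell number read at 48 h by sulforhodamine B total-protein staining (0.1% SRB after 10% TCA fixation, 560 nm). Bidirectional fit relative to DMSO.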

Molecules are shown by their SMILES. Inconclusive results are not listed. Active and inactive are the calls of the source. How the source made its calls, unless noted: active means hit-call score of the fitted dose curve at least 0.9, where 1 is the maximum; inactive means score below 0.9.

Retinoic acid receptor alpha (Homo sapiens), sequence (P10276 whole entry, looked up, the tested form may be a part): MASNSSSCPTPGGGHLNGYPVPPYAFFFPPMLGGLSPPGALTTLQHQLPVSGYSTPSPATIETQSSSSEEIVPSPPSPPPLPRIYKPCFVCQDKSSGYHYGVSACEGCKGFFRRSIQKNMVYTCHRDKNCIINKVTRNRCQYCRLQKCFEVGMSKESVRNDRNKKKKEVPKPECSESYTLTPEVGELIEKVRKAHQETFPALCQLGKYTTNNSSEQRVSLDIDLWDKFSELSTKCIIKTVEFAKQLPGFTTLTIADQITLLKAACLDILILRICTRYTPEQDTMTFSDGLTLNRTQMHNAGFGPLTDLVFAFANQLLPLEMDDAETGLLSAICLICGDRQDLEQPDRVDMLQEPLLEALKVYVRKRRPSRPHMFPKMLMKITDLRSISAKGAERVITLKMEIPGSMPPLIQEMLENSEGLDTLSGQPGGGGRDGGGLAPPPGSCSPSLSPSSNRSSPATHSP
human RAR-related Orphan Receptor gamma (RORg), RORC (gene 6097), sequence (P51449 whole entry, looked up, the tested form may be a part): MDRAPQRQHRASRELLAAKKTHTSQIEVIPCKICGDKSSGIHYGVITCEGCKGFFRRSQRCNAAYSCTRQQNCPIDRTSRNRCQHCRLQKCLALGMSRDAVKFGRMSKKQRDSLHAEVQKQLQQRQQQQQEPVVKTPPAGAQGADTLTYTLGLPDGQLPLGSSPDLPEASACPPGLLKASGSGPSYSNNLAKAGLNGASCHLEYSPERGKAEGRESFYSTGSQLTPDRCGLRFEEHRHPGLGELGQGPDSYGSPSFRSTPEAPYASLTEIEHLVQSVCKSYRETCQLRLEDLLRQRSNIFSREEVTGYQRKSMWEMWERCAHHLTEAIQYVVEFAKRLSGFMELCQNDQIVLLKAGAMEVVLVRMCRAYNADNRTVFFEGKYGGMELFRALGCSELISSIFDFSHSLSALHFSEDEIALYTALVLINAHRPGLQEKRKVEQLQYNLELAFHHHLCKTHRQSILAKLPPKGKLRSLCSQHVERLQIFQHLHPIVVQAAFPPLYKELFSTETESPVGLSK
human Peroxisome Proliferator-activated Receptor alpha (PPARa), PPARA (gene 5465), sequence (Q07869 whole entry, looked up, the tested form may be a part): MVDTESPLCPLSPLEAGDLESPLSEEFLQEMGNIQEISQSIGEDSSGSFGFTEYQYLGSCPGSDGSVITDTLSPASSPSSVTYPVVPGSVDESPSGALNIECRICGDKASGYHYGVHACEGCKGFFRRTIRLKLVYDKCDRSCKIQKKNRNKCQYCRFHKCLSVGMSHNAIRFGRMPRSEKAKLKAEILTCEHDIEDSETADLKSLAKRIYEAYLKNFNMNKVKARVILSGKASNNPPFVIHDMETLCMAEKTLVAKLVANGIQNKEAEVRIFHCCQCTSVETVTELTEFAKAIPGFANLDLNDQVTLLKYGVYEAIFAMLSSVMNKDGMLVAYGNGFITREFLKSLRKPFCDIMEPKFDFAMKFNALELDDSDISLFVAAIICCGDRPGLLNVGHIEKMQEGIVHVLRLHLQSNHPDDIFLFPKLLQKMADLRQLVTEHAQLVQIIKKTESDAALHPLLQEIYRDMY
Myc proto-oncogene protein (Homo sapiens), sequence (P01106 whole entry, looked up): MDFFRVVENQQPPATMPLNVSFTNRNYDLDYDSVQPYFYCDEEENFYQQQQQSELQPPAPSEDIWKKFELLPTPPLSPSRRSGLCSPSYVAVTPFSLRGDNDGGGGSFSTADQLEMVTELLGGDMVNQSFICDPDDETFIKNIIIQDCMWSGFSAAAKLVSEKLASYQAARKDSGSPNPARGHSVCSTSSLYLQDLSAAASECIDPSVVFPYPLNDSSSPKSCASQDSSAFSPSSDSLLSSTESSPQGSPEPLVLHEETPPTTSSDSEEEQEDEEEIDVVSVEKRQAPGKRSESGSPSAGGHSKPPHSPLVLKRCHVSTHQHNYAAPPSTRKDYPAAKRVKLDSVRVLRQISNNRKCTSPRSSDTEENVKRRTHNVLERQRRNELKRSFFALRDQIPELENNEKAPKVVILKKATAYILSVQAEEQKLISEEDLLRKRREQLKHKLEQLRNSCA

Consider `CCCc1c(OCCCOc2ccc(OCC(=O)O)cc2)ccc(C(C)=O)c1O`, for which the result in experiment [1], in experiment [2], in experiment [3], in [4] and in experiment [5] was inactive. The AC50 (commonly the concentration giving half of the maximal activity seen) in experiment [6] is 0.322 µM (active); in [7], 0.0841 µM (active).

For the molecule `C=C[Si](OCC)(OCC)OCC`, the result in [1], in experiment [2], in experiment [3], in [4], in experiment [5] and in [8] was inactive. Moreover, the result in experiment [9], in experiment [10], in experiment [6], in [11] and in [13] was inactive. Moreover, the AC50 in experiment [12] was 2.2 µM (active).

On to `Clc1ccc(Cl)c(Cl)c1Cl`, for which the result in [1], in experiment [2], in experiment [3], in experiment [4], in [5] and in [6] was inactive. Besides, the call in experiment [7] and in [13] was inactive.

Take `CNCCO`: the outcome in [1], in experiment [5], in experiment [14] and in [12] was inactive.

As to `CC(=O)c1c(C)cc(C(C)(C)C)cc1C`, the call in [1], in experiment [2], in experiment [3], in experiment [4], in [5] and in experiment [7] was inactive. Moreover, the molecule was called inactive in experiment [15], in [14], in experiment [12] and in experiment [16].

On to `O=C(O)COCCN1CCN(C(c2ccccc2)c2ccc(Cl)cc2)CC1` (centres undefined), for which the molecule was classed as inactive in [4], in experiment [5], in experiment [6], in experiment [7] and in experiment [12].

Turning to `CC[Si](OC(C)=O)(OC(C)=O)OC(C)=O`, the call in experiment [1], in [2], in experiment [3], in [4], in experiment [5] and in experiment [8] was inactive. The outcome in [9], in experiment [10], in experiment [11], in [14], in experiment [17] and in experiment [13] was inactive. For the same molecule, the AC50 in [12] is 7.32 µM (active).

Regarding `C=C(C)[C@@H]1CC[C@@H](C)C[C@@H]1O`, the result in experiment [1], in [3] and in [4] was inactive.

Take `Fc1c(F)c(F)c(Br)c(F)c1F`: the molecule was called inactive in [1], in experiment [2], in [3], in experiment [4], in experiment [5] and in experiment [7]. For the same molecule, the outcome in experiment [15], in [14] and in [12] was inactive.

As for `C=C(C)C(=O)NCCCN(C)C`, the molecule was called inactive in experiment [1], in [2], in experiment [3], in [4], in [5] and in [17].

On to `NCCCCCCN`, for which the molecule was classed as inactive in experiment [1], in experiment [2], in [4], in [5], in experiment [6] and in experiment [12]. Further, the call in [16] and in [13] was inactive.

`[Ca+2]`: the call in [1], in experiment [2], in [3], in experiment [7], in experiment [15] and in [12] was inactive. Moreover, the outcome in [13] was inactive.

Take `CN1[C@@H]2CC(OC(=O)[C@H](CO)c3ccccc3)C[C@H]1[C@@H]1O[C@@H]12` (some centres undefined): the call in experiment [18], in experiment [4], in experiment [5], in experiment [7], in experiment [14] and in experiment [12] was inactive. For the same molecule, the result in [17] and in experiment [13] was inactive.

As for `CC(=O)OCC=Cc1ccccc1`, the molecule was called inactive in experiment [1], in experiment [4], in [5], in [12] and in experiment [13]. Further, the figures for the AC50 in experiment [3] and in experiment [14] were 34.9 µM (active) and 9.38 µM (active), respectively.

In the case of `CCCCC[Si](OCC)(OCC)OCC`, the molecule was classed as inactive in [1], in experiment [2], in experiment [4], in experiment [15], in [14] and in experiment [16]. Also, the result in experiment [13] was inactive. For the same molecule, the AC50 in [12] is 7.48 µM (active).

For the molecule `O=C(O)c1cn(C2CC2)c2cc(N3CCNCC3)c(F)cc2c1=O`, the outcome in experiment [18], in experiment [5], in [8], in experiment [9], in experiment [10] and in experiment [6] was inactive. Further, the result in experiment [11], in [19] and in experiment [12] was inactive.

The values above are taken from PubChem BioAssay (EPA / NIEHS).
